Results on 37 compounds are retold here after ChEMBL document CHEMBL1157539, “Thousands of chemical starting points for antimalarial lead identification” (Nature, 2010).

The subject of this test is Plasmodium falciparum. The test is described as follows: GSK_TCMDC: Inhibition of Plasmodium falciparum 3D7 in whole red blood cells, using parasite LDH activity as an index of growth. Test compounds present at 2uM. It counts as functional.
With `CC(C)n1cc(CN2CCCC(C(=O)Nc3cccc(-c4cc5ccccc5[nH]4)c3)C2)cn1` (configuration not stated), the Inhibition is 96%.
`O=C(NCCN1CCOCC1)c1ccc(-c2ccc(CNCCCc3ccccc3)cc2)nc1.O=C(O)C(F)(F)F` came in with an Inhibition of 97%.
Next, `COc1ccc(NC(=O)[C@H](Cc2ccccc2)Nc2cc(C)nc(NCCc3ccc(F)cc3)n2)cc1.O=C(O)C(F)(F)F`: 100%.
Next, `CC(Cc1ccc(NC(=O)c2ccc(CNCc3ccccc3)cc2)cc1)N(CCc1cccc(Cl)c1)C(=O)OC(C)(C)C` (configuration not stated): 95%; `COc1ccc2nccc([C@@H](O)CN3CCC(NC(=O)c4cccc(C(=O)c5ccccc5)c4)CC3)c2c1`: 99%; `Cc1nc(Nc2ccncc2)cc(-c2ccncc2)n1`: 100%.
As for `O=C(/C=C/c1ccc(Cl)c(Cl)c1)NCCCCCCN1CCN(C(=O)Nc2cc(Cl)nc(Cl)c2)CC1`, the figure is 100%; as for `N#CCCN1CCN(Cc2cccc(-c3ccc(-c4nc5cc(C(F)(F)F)ccc5[nH]4)cc3)c2)CC1.O=C(O)C(F)(F)F`, 100%; as for `CCCc1cc(Cc2cnc(N)nc2N)cc(CC)c1O.Cl`, 87%.
`Cc1ccc(NS(=O)(=O)c2cccs2)cc1-c1cccc(C(=O)Nc2ccc(F)cc2)c1` showed an Inhibition of 99%.
`CCOc1cc(CC)ccc1C1CCN(CCCCNC(=O)c2ccc(NC(=O)c3ccc(Cl)cc3)cc2)CC1.Cl` came in with an Inhibition of 100%.
`COc1ccc(Nc2nccc(N3CCC(NC(=O)Nc4cccc(C(C)=O)c4)C3)n2)cc1` (configuration not stated): the Inhibition was found to be 98%.
As for `Cc1ccc(Sc2ccc(NC(=O)CN3CCN(C(=O)c4ccco4)CC3)cc2)cc1C`, the figure is 92%; as for `COc1ccc(CCn2c(C3CCCCC3)nc3oc4ccccc4c(=O)c3c2=O)cc1`, 91%; as for `O=C(NCCc1ccccc1F)c1ccc(N2CCN(c3ccncc3)CC2)cn1.O=C(O)C(F)(F)F`, 93%.
`Cc1ccccc1/N=C1\NC(=S)N(c2cccc(C(F)(F)F)c2)C12CCC(C(C)(C)C)CC2` (configuration not stated) showed an Inhibition of 95%.
In turn, `O=C(CN1CCCCC1)Nc1ccc(Nc2nccc(NCC(O)c3ccccc3)n2)cc1` (configuration not stated) registered an Inhibition of 100%.
Next, `COC(=O)CCCCOc1cc(Cc2cnc(N)nc2N)cc(OC)c1OC`: 97%; `CCOc1cccc(C(=O)Nc2ccc(-c3nc4ccccc4[nH]3)cc2)c1`: 96%; `CC(C)c1cn2c3c(cc(C(=O)N[C@@H](Cc4ccccc4)[C@H](O)CNC4CCCCC4)cc13)N(C)S(=O)(=O)CC2.O=CO`: 98%.
Consider `CC(C)Cc1nc(N)nc(N)c1-c1ccc(Cl)cc1`, for which the Inhibition stood at 96%.
In the case of `O=C(Nc1ccc(N2CCCCC2)c(Cl)c1)c1ccco1`, the Inhibition is 96%.
Next, `Br.COc1cc(CCON2C(N)=NC(N)=NC2(C)C)cc(OC)c1OC`: 93%; `CC(CN(C)C)C(=O)Nc1ccc(-c2ccc(-c3nc4ccccc4[nH]3)s2)cc1` (configuration not stated): 100%; `CC(C)(C)OC(=O)NCc1ccc(Nc2nnc(-c3cccc(OCC(=O)NCc4cc(C(F)(F)F)cc(C(F)(F)F)c4)c3)o2)cc1`: 90%.
Consider `FC(F)(F)c1ccc2[nH]c(-c3ccc(-c4ccc(CNCc5cnn(-c6ccccc6)n5)cc4)cc3)nc2c1.O=C(O)C(F)(F)F`, for which the Inhibition is listed as 100%.
In turn, `CCCCCCCCc1nc(C)c(Br)c(O)c1Br` gave an Inhibition of 96%.
As to `Cc1nc(C)c(CC(=O)Nc2ccc(-c3ccc(-c4nc5cc(C(F)(F)F)ccc5[nH]4)s3)cc2)s1`, the Inhibition was 90%.
With `Cc1c(CNCCCNc2cc(=O)c3ccccc3[nH]2)sc(/C=N/O)c1Br.Cl`, the Inhibition stood at 82%.
As for `Cc1cccc2nc(-c3ccc(-c4ccc(CN5CCN(CCN6CCOCC6)CC5)cc4)s3)[nH]c12.O=C(O)C(F)(F)F`, the figure is 100%.
Next, `CS(=O)(=O)n1c(CN2CCN(c3ncc(C(F)(F)F)cc3Cl)CC2)nc2ccccc21`: 83%; `COc1cc2nccc(Nc3ccc(OCc4ccc(NC(C)=O)cc4)cc3)c2cc1OC.Cl`: 100%; `O=C(c1ccc(Cl)cc1Cl)N1CCCC(C(F)(F)F)C1` (configuration not stated): 95%.
Next, `CN(CCN)Cc1cccc(-c2cccc(-c3nc4cc(C(F)(F)F)ccc4[nH]3)c2)c1.O=C(O)C(F)(F)F`: 99%; `COc1cc(C(=O)N2CCOC(CCN3CCC4c5ccccc5CC43)(c3ccc(Cl)c(Cl)c3)C2)cc(OC)c1OC` (configuration not stated): 88%.
In the case of `Cc1cc(N[C@@H](Cc2ccccc2)C(=O)NCCOc2ccccc2)nc(NCCc2ccccc2)n1.O=C(O)C(F)(F)F`, the Inhibition came out at 100%.
As for `Br.CC1(C)NC(N)=NC(=N)N1OCCCOc1ccc(N)cc1`, the figure is 96%.

In general, Inhibition refers to the drop in the measured response relative to a control, in per cent.
